This note sets out measurements from PubChem BioAssay (NCI).

The panel holds about 83,000 compounds, 20% with a hit somewhere; the sample as a whole holds those more often.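 Single-dose data. Exposure time 48 hours. Values below 10 considered active.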 Activity calls are given as the source filed them.

The subject of this test is HS 578T breast. Nature of the test: NCI-60 one-dose screen, 48 h (100 = growth as untreated, 0 = no growth, -100 = all killed). The following applies: 10 µM unless noted. Here is the method:
Growth inhibition of the HS 578T human tumor cell line is measured as a screen for anti-cancer activity. Cells are grown in 96 well plates and exposed to the test compound for 48 hours. Compounds are tested at a single concentration, which is 10^-5 M for most compounds. The reported endpoint is percent growth (GI% or GIPRCNT), where numbers from 0 - 100% represent growth inhibition, and numbers from -100% - 0 represent cell death. For example, a value of 40 represents 60% growth inhibition. A value of 0 means no net growth occurred over the course of the experiment. A value of -40 indicates 40% of cells at the beginning of the experiment died by the end of the experiment. A value of -100 means all cells are dead at the end of the experiment.
NCI-60 Human Tumor Cell Lines Screen was performed using the standard one-dose NCI protocol, which is described in more detail at https://dtp.cancer.gov/discovery_development/nci-60/default.htm.
Compounds with GIPRCNT values below 10 were considered active. Activity score was based on GIPRCNT using the following formula: […]
Score is 0 for GIPRCNT values of 100 or above, 50 for GIPRCNT values of 0, and 100 for GIPRCNT values of -100.
As for `CC(=[N-])N1CCC[C@@H](Nc2c3ccccc3nc3ccccc23)C1.[Cl][Pt].[NH-]CCC[NH-]`, the growth is 51.7% (inactive).
To `CN1CCN(C2=C(Cl)C(=O)c3ccccc3C2=O)CC1` belongs 27.8% (inactive).
In the case of `O=[N+]([O-])c1ccc2[nH]cc(-c3c4ccsc4cc4[nH]c5ccc([N+](=O)[O-])cc5c34)c2c1` it was 26.6% (inactive); in that of `COc1ccc(OC)c(/C=C2\COc3ccc(O)c(O)c3C2=O)c1`, 22% (inactive); in that of `O=C1NCC(=O)N(Cc2ccco2)[C@H]1Cc1ccccc1`, 89% (inactive).
To `C=C1C(=O)O[C@H]2[C@H]1CC/C(Cn1cc(CNCCc3c[nH]c4ccccc34)nn1)=C\CC[C@@]1(C)O[C@@H]21` belongs 92.4% (inactive).
Consider `COc1ccc(-c2c(N)n[nH]c2-c2ccccc2O)cc1OC`, for which the growth was 91.7% (inactive).
To `Nc1c(-c2nc3ccccc3c(=O)[nH]2)nnn1-c1ccc(Cl)cc1` belongs 51.1% (inactive); to `Cc1cc(N2CCCCC2)nc(N(CCNc2ccnc3cc(Cl)ccc23)Cc2ccccn2)n1`, 53.5% (inactive).
With `CN1CCN(CCCOc2ccc3nc(Nc4cc(Cl)cc(Cl)c4)ccc3c2)CC1`, the growth was -34.7% (active).
To `CCCNCC(=O)Nc1ccc(C(=O)OC(C)(C)CC)cc1` belongs 105% (inactive); to `CCOc1ccc2nc(-c3cccc(OCC(=O)NC(C)C)c3)nc(Nc3ccc(-c4cn[nH]c4)cc3)c2c1`, -44.5% (active); to `CNC(=O)NCC1OC(n2cnc3c(NC(=O)Nc4ccccc4)ncnc32)C2OC(C)(C)OC12` (stereo not given), 102% (inactive).
To `CCN(CC)CC(=O)Nc1cccc(C(=O)OC(C)C)c1` belongs 120% (inactive); to `N#Cc1c(NC(=O)c2cccc(C(F)(F)F)c2)sc2c1CCC(=O)C2`, 1.32% (active).
In the case of `O=[N+]([O-])c1ccc(-c2cc3c(Nc4ccc(OCc5cccc(Cl)c5)c(Cl)c4)ncnc3s2)cc1` it was 82.1% (inactive); in that of `COc1ccc2cc(-c3ccc(C(=O)NN)c(C)n3)ccc2c1`, 99.4% (inactive); in that of `C=C(C=O)[C@@H]1CC=C(C=O)CC1`, 6.33% (active).
With `CCCCCCCCn1cc(C2=C(c3coc4ccc(OC)cc34)C(=O)NC2=O)c2ccccc21`, the growth was 101% (inactive).
In the case of `Cc1cc(Cl)nc(N(CCCNc2ccnc3cc(Cl)ccc23)Cc2ccccn2)n1` it was 78.6% (inactive).
In the case of `COc1ccc(-c2cncnc2N)cc1OC` it was 107% (inactive).
In the case of `O=[N+]([O-])c1ccc(-c2cc3c(Nc4ccc(Sc5nc6ccccc6s5)c(Cl)c4)ncnc3s2)cc1` it was 87.8% (inactive); in that of `CN1C(=O)CCC(N2C(=O)c3cccc(NCCOCCOCCNC(=O)c4cc5c(o4)C(=O)c4ccccc4C5=O)c3C2=O)C1=O` (stereo not given), -22.8% (active); in that of `Cc1cc(=O)[nH]c(N/N=C/c2cc(Br)ccc2O)n1`, 69% (inactive).
For `O=C1C(Cl)C(c2ccccc2Cl)N1n1cnnc1` (stereo not given), the growth was 87.6% (inactive).
In the case of `CCN(CC)CC(O)CNc1c2ccc(Cl)cc2nc2ccc(OC)cc12` (stereo not given) it was 38.3% (inactive); in that of `N#Cc1cnn2c(-c3ccc(Cl)cc3)nc(NCCc3ccccc3)nc12`, 99.6% (inactive); in that of `O=c1[nH]nc(-c2ccc(Cl)cc2)cc1Cc1ccccc1`, 103% (inactive).
To `COc1cc(C2CC(c3ccc(Nc4nc(Nc5ccc(F)cc5)nc(Nc5ccc(Cl)cc5)n4)cc3)=NN2C(C)=O)cc(OC)c1OC` (stereo not given) belongs 75.7% (inactive).
In the case of `C[C@@H]1C(=O)N(C[C@@H](Cc2ccccc2)NC(=O)OCc2ccccc2)[C@]1(Cc1ccccc1)C(=O)OCc1ccccc1` it was 55.2% (inactive).
On to `O=C(Nc1ccccn1)[C@H](O)[C@@H](O)C(=O)N1CCOCC1`, for which the growth is 104% (inactive).
To `C=C1c2c(C)nn(-c3ccc(S(N)(=O)=O)cc3)c2N(C)C23CC1C1(C)c4c(C)nn(-c5ccc(S(N)(=O)=O)cc5)c4N(C)C(C)(CC12)C3` (stereo not given) belongs 54.3% (inactive); to `COc1ccc(/C=C2\COc3ccc(O)cc3C2=O)cc1OC`, 80.4% (inactive); to `CCNCCNc1cc(-c2ccc(C#N)cc2)c(C#N)c2nc3ccccc3n12`, 25.2% (inactive).
`N=C(N)c1ccc(-c2ccc(-c3ccc(Cl)cn3)s2)cc1`: the growth is 63.2% (inactive).
To `Clc1ccc2c(NCCCN3CCN(c4nc(N5CCOCC5)nc5ccccc45)CC3)ccnc2c1` belongs 17.2% (inactive); to `CCNCCNc1cc(-c2cccc(C(F)(F)F)c2)c(C#N)c2nc3ccccc3n12`, -48.3% (active); to `Cc1cccc(-c2cc(O)c(C(=O)N3CCOCC3)s2)c1`, 53.8% (inactive).
To `COc1cc2c(O)n(CCCn3ccnc3)c3c4cnc5cccc(c(=O)c3c2cc1OC)c54` belongs 73.8% (inactive); to `O=C(C[C@@]1(O)C(=O)Nc2c(Cl)ccc(Cl)c21)c1ccc(C2CC2)cc1`, 7.19% (active).
